Molecules are shown by their SMILES. Unmarked numbers belong to inactive results. Results filed as inconclusive are left out. The source made the active and inactive calls. Unless noted, calls come from the whole dose curve.

In test [1] the target is 5-hydroxytryptamine receptor 2A (Homo sapiens) (UniProt P28223). Description: 5-hydroxytryptamine receptor 2A (HTR2A) small molecule antagonists, cell-based qHTS assay (AID 1963586). Note: nearly all actives have a fitted effect of over 45% in size. A digest of the protocol: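 Antagonist-mode intracellular calcium assay: DOI (4 nM) added after 5 min compound pre-incubation at room temperature to dye-loaded HTR2A-CHO cells. Fluorescence followed for 3 min, sampled every second.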

Test [2] has the same target. The test can be described thus: 5-hydroxytryptamine receptor 2A (HTR2A) small molecule agonists, cell-based qHTS assay (AID 1963587). Note: nearly all actives have a fitted effect of over 30% in size. Note: potency is the fitted concentration of half-maximal effect. A digest of the protocol:
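HTR2A-CHO cells, plated 18 h at 37 C/5% CO2, dye-loaded 1 h at 37 C; compounds in DMSO added by pin tool (agonist mode). Intracellular calcium flux read as kinetic fluorescence on FDSS over 2 min at 1 s intervals.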

Test [3] has as its target Muscarinic acetylcholine receptor M1 (Homo sapiens) (UniProt P11229). The test can be described thus: Cholinergic receptor muscarinic 1 (CHRM1) small molecule antagonists, cell-based qHTS assay (AID 1963588). Note: nearly all actives have a fitted effect of over 40% in size. Summed up: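 CHRM1-CHO calcium-flux assay, antagonist mode. Cells were seeded 18 h, dye-loaded 1 h at 37 C and given compound for 5 min at RT, then acetylcholine was added at 50nM. FDSS fluorescence was read 3 min; 15 concentrations, three runs.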
Background: In qHTS, concentration-response curves come from the screen itself.

Test [4] has the same target. The test can be described thus: Cholinergic receptor muscarinic 1 (CHRM1) small molecule agonists, cell-based qHTS assay (AID 1963589). Note: nearly all actives have a fitted effect of over 35% in size. A digest of the protocol: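 CHO cells stably expressing human CHRM1 were loaded with calcium dye for 1 h at 37 C, then compound was added in agonist mode. Intracellular calcium fluorescence was followed kinetically at 1 s intervals. Fifteen concentrations were tested in three independent runs.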

In test [5] the target is Beta-2 adrenergic receptor (Homo sapiens) (UniProt P07550). The test can be described thus: Adrenergic beta2 receptor (ADRB2) small molecule antagonists, cell-based qHTS assay (AID 1963592). Note: series mostly up to about 92 µM; nearly all actives have a fitted effect of over 50% in size. Summed up: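 Cells (CHO, stable ADRB2 overexpression) incubated 18-20hr at 37C; compounds added from DMSO; agonist mix (1nM isoproterenol, 100uM IBMX, 25uM Ro-20-1724) added; 0.5hr RT; d2-cAMP and anti-cAMP-cryptate added; 1hr RT; 665/615 nm read.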

In test [6] the target is D(2) dopamine receptor (Homo sapiens) (UniProt P14416). The test can be described thus: Dopamine D2 receptor (DRD2) small molecule agonists, cell-based qHTS assay (AID 1963594). Note: nearly all actives have a fitted effect of over 35% in size. Summed up:
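HEK293 cells stably expressing DRD2 were cultured 24 h at 37 C, then given Ro20-1724 (0.1 mM final) and compounds for 10 min at room temperature. NKH477 (200nM) was then added for 30 min. cAMP was read by HTRF.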

For test [7] the target is unchanged. The test can be described thus: Dopamine D2 receptor (DRD2) small molecule antagonists, cell-based qHTS assay (AID 1963595; active = well fitted inhibition curve with a large enough effect in the signal ratio in the repeat runs, with a control signal flat; the % refers to the signal ratio). A digest of the protocol: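 DRD2-HEK293; 0.1 mM Ro20-1724; cpd 10 min RT; NKH477 200 nM + quinpirole 12 nM, 30 min RT; HTRF cAMP (cAMP-d2/anti-cAMP cryptate), 665/620 nm ratio after 1 h.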
Test [8] has as its target Gonadotropin-releasing hormone receptor (Homo sapiens) (UniProt P30968). The test can be described thus: Human gonadotropin-releasing hormone receptor (GnRHR) small molecule agonists, calcium flux assay in GnRHR-HEK293 cells (AID 1920063). Note: nearly all actives have a fitted effect of over 35% in size. A digest of the protocol:
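HEK293 cells stably expressing human GnRHR were dye-loaded for 1 h at 37 C. Compound was added in agonist mode and fluorescence (Ex/Em 480/540) recorded kinetically for 3 min. Fifteen concentrations, triplicates.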
(In general: A change in cytosolic calcium serves as a functional read-out for many receptors and channels.)

Test [9] is described as follows: G protein-coupled receptor (GPCR) small molecule agonists, calcium flux assay: HEK293 wild type cell line counter screen (AID 1920065). A digest of the protocol: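 Wild-type HEK293 cells plated 18 h, loaded with calcium dye 1 h at 37 C, then compounds added in agonist mode (ATP as positive control). Kinetic fluorescence Ex/Em 480/540 recorded 3 min at 1 sec intervals; 15 concentrations, triplicate.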

A short description of test [10]: p53 small molecule agonists, cell-based qHTS assay with human liver microsomes: qHTS cell viability counter screen (AID 1963579). Note: nearly all actives have a fitted effect of over 45% in size. A digest of the protocol: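 p53RE-bla cells, 4,000/well, dosed 5 hours after plating, with human liver microsomes (0.5 mg/mL final) plus NADPH (0.5 mg/mL final), 16 hours at 37 C. Viability read as CellTiter-Glo luminescence after 30 min at room temperature.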

The nature of test [11]: p53 small molecule agonists, cell-based qHTS assay: qHTS cell viability counter screen (AID 1963581). Note: nearly all actives have a fitted effect of over 45% in size. Summed up: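 p53RE-bla HCT-116 cells, compounds added 5 h after plating and incubated 16 h at 37 C. Cytotoxicity measured in the same wells as intracellular ATP by CellTiter-Glo luminescence after 30 min at room temperature.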
Test [12] can be described thus: p53 small molecule agonists, cell-based qHTS assay (AID 1963582; active = well fitted activation curve with a large enough effect in the signal ratio in the repeat runs, not every such curve was filed as active; the % refers to the signal ratio). A digest of the protocol: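 p53RE-bla reporter cells, compounds added in DMSO after 5 h plating, incubated 16 h at 37 C. Beta-lactamase read via 2 h room-temperature LiveBLAzer B/G FRET substrate, fluorescence intensity.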
A short description of test [13]: cAMP Responsive Elements (CRE) small molecule agonists, cell-based qHTS assay (AID 1963590). Summed up:
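CRE-bla HEK 293T cells, 2,000/well in DMEM with 10% dialyzed FBS and 25 mM HEPES, pre-incubated 18 h at 37 C, then exposed to compound 3 h at 37 C. Beta-lactamase reporter read with LiveBLAzer B/G FRET substrate after 2 h at room temperature.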

For test [14], the target named is KiSS-1 receptor (Homo sapiens) (UniProt Q969F8). The test can be described thus: Human kisspeptin (KISS1R) small molecule agonists, calcium flux assay in KISS1R-HEK293 cells (AID 1920064; active = well fitted activation curve with a large enough effect in the repeat runs). Summed up:
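HEK293 cells stably expressing human KISS1R were loaded with calcium dye for 1 h at 37 C, then given compound; fluorescence (Ex/Em 480/540) was read kinetically for 3 min. Fifteen concentrations, triplicate.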

Test [15] can be described thus: p53 small molecule agonists, cell-based qHTS assay with rat liver microsomes: qHTS cell viability counter screen (AID 1963580). Note: nearly all actives have a fitted effect of over 45% in size. Summed up: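 In HCT-116 cells carrying a p53 response element-bla reporter, compounds were metabolically activated in situ by rat liver microsomes with NADPH over 16 h. Cell ATP content then served as the cytotoxicity measure.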
The target in test [16] is Beta-2 adrenergic receptor (Homo sapiens) (UniProt P07550). Description: Adrenergic beta2 receptor (ADRB2) small molecule agonists, cell-based qHTS assay (AID 1963593).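 Note: CHO cells stably overexpressing human ADRB2.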 A digest of the protocol:
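CHO cells stably over-expressing ADRB2 were plated overnight at 37C, then dosed with compounds plus a stimulation mix containing 100uM IBMX and 25uM Ro-20-1724 for 0.5hr at room temperature. cAMP was measured by HTRF competition, 1hr.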

Test [17] can be described thus: p53 small molecule agonists, cell-based qHTS assay with human liver microsomes (AID 1963577). Summed up: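 p53RE-bla cells, 4,000/well, compound added after 5 h, with human liver microsomes 0.5 mg/mL and NADPH 0.5 mg/mL final; 16 h at 37 C, then LiveBLAzer 2 h RT, fluorescence.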
The nature of test [18]: p53 small molecule agonists, cell-based qHTS assay with rat liver microsomes (AID 1963578). Summed up: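 p53RE-bla cells, 4,000/well, pre-incubated 5 h, then given compounds plus rat liver microsomes (0.5 mg/mL final) and NADPH (0.5 mg/mL final). Incubation 16 h at 37 C; beta-lactamase reporter read by LiveBLAzer fluorescence after 2 h at room temperature.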
Test [19] is described as follows: cAMP Responsive Elements (CRE) small molecule antagonists, cell-based qHTS assay (AID 1963591; active = well fitted inhibition curve with a large enough effect in the signal ratio in the repeat runs, not every such curve was filed as active; the % refers to the signal ratio; note: potency is the fitted concentration of half-maximal effect). A digest of the protocol: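 CRE-bla HEK293T cells plated 18 h, then given compound plus NKH477 at 0.25 uM final for 3 h at 37C. Beta-lactamase reporter read with LiveBLAzer B/G FRET substrate after 2 h at room temperature.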
% is set by controls: 0 for no effect and ±100 for the full control effect.

KiSS-1 receptor (Homo sapiens), sequence (Q969F8 whole entry, looked up): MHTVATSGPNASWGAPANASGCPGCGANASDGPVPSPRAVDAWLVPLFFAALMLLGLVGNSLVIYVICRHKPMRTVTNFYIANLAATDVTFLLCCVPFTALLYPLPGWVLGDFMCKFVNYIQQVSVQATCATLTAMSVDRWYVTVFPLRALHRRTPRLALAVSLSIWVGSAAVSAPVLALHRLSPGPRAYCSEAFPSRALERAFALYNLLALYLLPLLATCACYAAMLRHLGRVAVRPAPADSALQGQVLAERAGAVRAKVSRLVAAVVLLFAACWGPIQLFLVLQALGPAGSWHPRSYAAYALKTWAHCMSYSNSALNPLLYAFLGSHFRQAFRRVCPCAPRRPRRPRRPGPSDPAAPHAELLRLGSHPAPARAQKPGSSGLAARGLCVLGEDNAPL
D(2) dopamine receptor (Homo sapiens), sequence (P14416 whole entry, looked up): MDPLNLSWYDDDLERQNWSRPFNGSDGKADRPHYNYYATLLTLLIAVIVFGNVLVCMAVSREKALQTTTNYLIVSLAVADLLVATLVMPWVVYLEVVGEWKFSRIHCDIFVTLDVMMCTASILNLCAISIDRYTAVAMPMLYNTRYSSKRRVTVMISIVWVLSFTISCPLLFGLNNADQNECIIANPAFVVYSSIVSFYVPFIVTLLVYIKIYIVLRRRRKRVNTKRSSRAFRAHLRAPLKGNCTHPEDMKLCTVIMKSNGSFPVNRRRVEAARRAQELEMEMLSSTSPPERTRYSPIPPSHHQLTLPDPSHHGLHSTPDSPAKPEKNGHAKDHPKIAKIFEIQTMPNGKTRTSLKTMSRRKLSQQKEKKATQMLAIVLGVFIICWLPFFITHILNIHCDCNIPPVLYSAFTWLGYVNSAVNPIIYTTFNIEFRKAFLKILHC
Muscarinic acetylcholine receptor M1 (Homo sapiens), sequence (P11229 whole entry, looked up): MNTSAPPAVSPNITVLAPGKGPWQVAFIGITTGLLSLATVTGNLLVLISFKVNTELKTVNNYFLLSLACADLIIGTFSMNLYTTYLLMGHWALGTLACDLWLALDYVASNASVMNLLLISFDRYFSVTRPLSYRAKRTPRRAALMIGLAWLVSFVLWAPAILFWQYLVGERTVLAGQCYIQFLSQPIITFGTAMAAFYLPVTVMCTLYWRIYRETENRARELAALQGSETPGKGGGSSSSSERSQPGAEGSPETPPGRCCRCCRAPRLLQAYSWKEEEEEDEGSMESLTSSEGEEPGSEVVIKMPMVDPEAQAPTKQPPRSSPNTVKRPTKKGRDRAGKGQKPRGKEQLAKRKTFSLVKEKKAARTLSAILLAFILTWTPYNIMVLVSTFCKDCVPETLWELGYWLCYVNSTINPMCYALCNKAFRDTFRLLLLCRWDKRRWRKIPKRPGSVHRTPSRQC
Gonadotropin-releasing hormone receptor (Homo sapiens), sequence (P30968 whole entry, looked up): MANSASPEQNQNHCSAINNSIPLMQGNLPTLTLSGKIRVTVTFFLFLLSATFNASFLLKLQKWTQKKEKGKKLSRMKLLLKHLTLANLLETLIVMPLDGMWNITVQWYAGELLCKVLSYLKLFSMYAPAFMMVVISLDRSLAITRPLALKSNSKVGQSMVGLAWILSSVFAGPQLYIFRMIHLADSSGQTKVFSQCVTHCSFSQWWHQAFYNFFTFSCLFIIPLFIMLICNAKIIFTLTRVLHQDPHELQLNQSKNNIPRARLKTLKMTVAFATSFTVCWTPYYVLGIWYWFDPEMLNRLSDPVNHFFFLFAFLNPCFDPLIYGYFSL
Beta-2 adrenergic receptor (Homo sapiens), sequence (P07550 whole entry, looked up): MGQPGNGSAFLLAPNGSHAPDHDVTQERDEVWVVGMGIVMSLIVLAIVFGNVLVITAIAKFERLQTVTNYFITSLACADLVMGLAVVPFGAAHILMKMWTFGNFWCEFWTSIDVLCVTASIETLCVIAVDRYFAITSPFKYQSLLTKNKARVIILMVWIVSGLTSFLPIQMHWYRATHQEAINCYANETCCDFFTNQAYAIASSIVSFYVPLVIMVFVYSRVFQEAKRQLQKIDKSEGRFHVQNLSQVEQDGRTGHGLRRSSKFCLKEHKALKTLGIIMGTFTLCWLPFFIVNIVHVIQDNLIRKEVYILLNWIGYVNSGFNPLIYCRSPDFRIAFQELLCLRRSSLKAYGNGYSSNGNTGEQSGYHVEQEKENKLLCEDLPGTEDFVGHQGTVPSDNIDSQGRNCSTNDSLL
5-hydroxytryptamine receptor 2A (Homo sapiens), sequence (P28223 whole entry, looked up): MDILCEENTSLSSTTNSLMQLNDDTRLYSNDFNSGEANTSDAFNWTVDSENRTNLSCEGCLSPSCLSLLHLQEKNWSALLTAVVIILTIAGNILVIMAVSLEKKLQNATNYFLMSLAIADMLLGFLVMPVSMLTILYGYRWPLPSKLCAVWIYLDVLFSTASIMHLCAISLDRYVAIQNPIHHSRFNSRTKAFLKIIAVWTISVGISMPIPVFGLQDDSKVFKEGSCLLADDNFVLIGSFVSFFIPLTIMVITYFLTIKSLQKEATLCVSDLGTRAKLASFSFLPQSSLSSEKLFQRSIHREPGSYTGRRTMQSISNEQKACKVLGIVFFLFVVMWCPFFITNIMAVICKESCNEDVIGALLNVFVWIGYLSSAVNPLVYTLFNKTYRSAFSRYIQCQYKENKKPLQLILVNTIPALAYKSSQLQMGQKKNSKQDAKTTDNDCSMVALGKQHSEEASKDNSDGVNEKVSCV

`Cc1ccc2ccccc2c1C`: the Potency entry in test [1], in test [2], in [3], in test [4], in test [5] and in [6] was “inactive” throughout. In addition, the Potency entry in test [7] was “inactive”.
For `CCOP(=S)(OCC)OC(Cl)C(Cl)(Cl)Cl` (stereo not given), the Potency entry in test [8], in test [9], in test [10], in test [11], in test [12] and in test [1] was “inactive” in each case. Also, the Potency result in test [2], in [3], in [4], in test [13] and in [6] was “inactive” in each case.
Consider `CC(=O)Nc1ccc2c(c1)Cc1ccccc1-2`, for which the Potency entry in [14], in test [9], in test [10], in [15], in [11] and in [5] was “inactive” in each case. In addition, the Potency entry in [16], in test [6] and in test [7] was “inactive” in each case.
For the molecule `S=C(SSC(=S)N1CCCCC1)N1CCCCC1`, the Potency entry in test [8], in test [14], in [17], in test [18], in [10] and in [12] was “inactive” each time. The Potency result in test [1], in test [3], in [13], in test [5], in [16] and in [6] was “inactive” throughout. Besides, the Potency result in test [7] is “inactive”. For the same molecule, the Potency in test [2] was 10.7 µM (active); in [19], 1.68 µM (active).
In the case of `Cc1ccc(O)cc1C`, the Potency entry in test [1], in test [2], in test [3], in test [4], in [6] and in test [7] was “inactive” throughout.
For `CN(C)C(=S)[S-].CN(C)C(=S)[S-].[Cu+2]`, in test [8], the activity change was 5.57% [at 11.8 µM, hits give high values]. Further, the activation in test [14] is 0.935% [at 15.8 µM]; in test [9], 0.103% [at 11.8 µM]; in test [2], 16.6% [at 15.9 µM]; in test [4], 0.767% [at 15.8 µM]; in test [6], 0.949% [at 19 µM]. Also, the activity change, negative = cytotoxicity in test [10] is -25.4% [at 13.5 µM]. Also, the activity, negative = inhibition was 13.6% [at 12.7 µM] in test [1] and -2.33% [at 12.6 µM] in test [3]. The activity change, negative = inhibition was -106% [at 18.9 µM] in test [19], 0.898% [at 19 µM] in [5] and 2.62% [at 18.9 µM] in test [7].
Consider `O=C(O)/C=C/C(=O)O`, for which the Potency entry in test [17], in test [18], in test [10], in test [15], in test [11] and in test [12] was “inactive” each time.
For `CC(C)N(C(=O)SC/C(Cl)=C/Cl)C(C)C`, the Potency result in test [14], in test [9], in [18], in test [10], in test [15] and in test [11] was “inactive” throughout. The Potency result in [12], in [1], in test [2], in test [4], in [13] and in test [19] was “inactive” throughout. Also, the Potency result in test [5], in [16], in test [6] and in test [7] was “inactive” throughout.
Consider `CCC1(c2cnc[nH]2)Cc2ccccc2C1`, for which the Potency entry in [17], in [18], in test [10], in test [11] and in [12] was “inactive” in each case.
For `CSCC[C@H](NC(=O)[C@H](Cc1c[nH]c2ccccc12)NC(=O)CCNC(=O)OC(C)(C)C)C(=O)N[C@@H](CC(=O)O)C(=O)N[C@@H](Cc1ccccc1)C(N)=O`, the Potency result in test [1], in [3] and in test [4] was “inactive” each time.
As to `CCOP(=O)(OCC)Oc1nc(Cl)c(Cl)cc1Cl`, the Potency entry in [8], in test [14], in test [9], in test [15], in test [11] and in test [1] was “inactive” throughout. The Potency entry in test [2], in test [3], in test [4] and in test [6] was “inactive” in each case.

Values taken from PubChem BioAssay (Tox21).
